Assay results as given in ChEMBL document CHEMBL3988442, “University of Dundee, Small-Polar-MMV Screening Library” (2021).
For some assays here: Entries with a potency or affinity are not part of this list.

Legend:
Design in all cases: scale not given: direction of the effect not stated beside the values
[1] = target: Protein translocase subunit SecA (Escherichia coli (strain K12)) (UniProt P10408); test: Assay to Identify E. coli SecA ATPase Inhibitors; format: functional; details: 30 µM
[2] = target: T1, Ubiquitin-activating enzyme e1, putative (Leishmania donovani (strain BPK282A1)) (UniProt E9BSI1); test: Leishmania donovani Ubiquitin Activating Enzyme (LdE1); format: functional; details: 30 µM
T1 sequence (whole entry): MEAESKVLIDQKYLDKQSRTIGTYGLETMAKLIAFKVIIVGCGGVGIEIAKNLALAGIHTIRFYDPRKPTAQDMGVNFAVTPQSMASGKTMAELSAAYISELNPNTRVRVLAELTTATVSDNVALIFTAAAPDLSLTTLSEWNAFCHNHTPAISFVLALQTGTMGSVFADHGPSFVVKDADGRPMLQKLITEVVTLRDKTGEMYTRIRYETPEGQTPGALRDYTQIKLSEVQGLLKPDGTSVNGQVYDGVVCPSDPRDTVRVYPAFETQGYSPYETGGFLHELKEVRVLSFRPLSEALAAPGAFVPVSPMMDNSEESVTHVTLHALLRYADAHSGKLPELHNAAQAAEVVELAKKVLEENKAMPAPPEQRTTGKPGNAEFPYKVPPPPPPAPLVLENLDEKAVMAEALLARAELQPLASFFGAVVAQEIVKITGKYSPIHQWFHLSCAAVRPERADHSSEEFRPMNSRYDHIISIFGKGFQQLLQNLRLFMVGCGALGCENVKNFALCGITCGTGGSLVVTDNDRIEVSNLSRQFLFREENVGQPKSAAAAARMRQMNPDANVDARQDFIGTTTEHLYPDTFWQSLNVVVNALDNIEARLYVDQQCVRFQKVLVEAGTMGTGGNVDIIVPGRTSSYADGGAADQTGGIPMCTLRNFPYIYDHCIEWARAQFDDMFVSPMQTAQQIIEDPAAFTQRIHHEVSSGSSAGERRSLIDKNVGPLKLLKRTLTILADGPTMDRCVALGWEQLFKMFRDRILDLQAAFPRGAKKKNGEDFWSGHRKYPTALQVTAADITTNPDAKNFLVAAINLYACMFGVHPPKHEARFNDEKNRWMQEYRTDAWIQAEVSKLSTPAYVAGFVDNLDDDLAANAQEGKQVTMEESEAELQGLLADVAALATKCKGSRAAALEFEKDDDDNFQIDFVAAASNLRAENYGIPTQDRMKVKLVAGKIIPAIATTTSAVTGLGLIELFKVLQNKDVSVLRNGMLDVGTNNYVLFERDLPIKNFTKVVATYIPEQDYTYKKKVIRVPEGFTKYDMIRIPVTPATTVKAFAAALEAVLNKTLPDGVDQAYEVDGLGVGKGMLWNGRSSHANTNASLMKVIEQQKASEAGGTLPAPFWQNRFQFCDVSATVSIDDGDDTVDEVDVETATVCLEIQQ

[3] = target: AMP-activated protein kinase, AMPK (Homo sapiens) (UniProt P54646+O43741+P54619+Q9UGJ0+Q9Y478+Q13131+Q9UGI9); test: AMP-dependent Kinase enzyme assay. An in vitro enzyme assay that detects ADP turnover that is directly proportional to AMPK activity. This uses naive AMPK that is activated during the assay with MK-8722; format: functional; details: 30 µM
[4] = target: Sialic acid-binding Ig-like lectin 9 (Homo sapiens) (UniProt Q9Y336); test: Hs-Siglec9 ALPHAscreen SOP 20170721; details: 10 µM
Trypanosoma cruzi = test: Trypanosoma cruzi phosphomannomutase and mannose-1-phosphate guanylyltransferase assay; format: functional; details: 10 µM
[5] = target: T2, Arginase-2, mitochondrial (Homo sapiens) (UniProt P78540); test: in vitro enzyme assay to detect the production of urea directly proportional to the activity of Arginase II; format: functional; details: 33.3 µM; also: in the data most compounds retested in dose-response had high values
T2 sequence (whole entry): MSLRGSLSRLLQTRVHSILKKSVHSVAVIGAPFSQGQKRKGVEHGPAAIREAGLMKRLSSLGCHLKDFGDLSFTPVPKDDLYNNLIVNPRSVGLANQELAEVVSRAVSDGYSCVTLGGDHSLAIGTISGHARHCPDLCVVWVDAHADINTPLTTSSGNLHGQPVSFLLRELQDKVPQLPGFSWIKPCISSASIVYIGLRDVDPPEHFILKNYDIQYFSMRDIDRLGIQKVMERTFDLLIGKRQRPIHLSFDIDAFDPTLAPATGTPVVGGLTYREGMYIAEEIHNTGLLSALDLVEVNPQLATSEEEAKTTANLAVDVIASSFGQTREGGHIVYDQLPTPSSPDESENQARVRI

[6] = target: T3, Proteasome subunit beta (Trypanosoma cruzi) (UniProt O96673); test: Trypanosoma cruzi proteasome chymotrypsin-like activity (TcProtChymo) assay.; also: in the data most compounds retested in dose-response had high values; format: functional; details: 9.37 µM
T3 sequence (whole entry): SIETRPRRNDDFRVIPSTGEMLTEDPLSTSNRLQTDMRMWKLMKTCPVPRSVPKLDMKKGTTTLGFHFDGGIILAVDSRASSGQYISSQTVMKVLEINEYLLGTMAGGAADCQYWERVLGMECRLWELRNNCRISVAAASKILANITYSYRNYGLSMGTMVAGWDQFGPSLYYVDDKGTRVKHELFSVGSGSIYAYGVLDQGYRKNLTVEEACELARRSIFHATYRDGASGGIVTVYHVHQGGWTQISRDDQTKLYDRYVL

Homo sapiens = species: Homo sapiens; test: To identify inhibition of the IFN signalling (Jak-Stat) pathway via expression of an eGFP reporter gene under the control of an IFN-stimulated response element (ISRE) containing MxA promoter.; format: functional; details: 30 µM
[7] = target: T4, Tyrosyl-tRNA synthetase, putative (Trypanosoma cruzi (strain CL Brener)) (UniProt Q4DSP6); test: Trypanosoma cruzi tyrosyl tRNA synthetase (TcYRS) _High Tyrosine SOP; format: functional; details: 30 µM; also: in the data most compounds retested in dose-response had high values
T4 sequence (whole entry): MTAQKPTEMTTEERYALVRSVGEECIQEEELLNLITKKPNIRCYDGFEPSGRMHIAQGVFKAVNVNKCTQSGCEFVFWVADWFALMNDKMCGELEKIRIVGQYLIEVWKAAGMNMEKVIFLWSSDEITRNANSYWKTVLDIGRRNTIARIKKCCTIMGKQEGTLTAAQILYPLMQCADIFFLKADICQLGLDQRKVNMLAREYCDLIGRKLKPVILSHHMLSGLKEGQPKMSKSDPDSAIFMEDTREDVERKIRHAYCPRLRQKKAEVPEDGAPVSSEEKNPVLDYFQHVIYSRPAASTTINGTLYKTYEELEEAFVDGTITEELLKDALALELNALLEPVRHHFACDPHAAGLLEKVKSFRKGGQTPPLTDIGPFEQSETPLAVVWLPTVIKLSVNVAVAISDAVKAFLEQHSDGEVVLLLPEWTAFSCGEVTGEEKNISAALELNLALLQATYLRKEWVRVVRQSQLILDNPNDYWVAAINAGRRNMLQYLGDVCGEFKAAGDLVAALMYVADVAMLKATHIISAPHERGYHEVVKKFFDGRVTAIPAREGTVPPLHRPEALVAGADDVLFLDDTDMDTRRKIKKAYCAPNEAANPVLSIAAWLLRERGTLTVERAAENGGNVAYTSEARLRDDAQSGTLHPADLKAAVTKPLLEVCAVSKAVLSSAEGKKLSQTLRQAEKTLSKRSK

[8] = target: T4, Tyrosyl-tRNA synthetase, putative (Trypanosoma cruzi (strain CL Brener)); test: Trypanosoma cruzi tyrosyl tRNA synthetase (TcYRS) SOP; format: functional; details: 30 µM
[9] = target: Chromo domain-containing protein 1 (Saccharomyces cerevisiae (strain ATCC 204508 / S288c) (Baker's yeast)) (UniProt P32657); test: ScCHD-1 Enzyme Inhibition Assay; format: functional; details: 30 µM; also: in the data most compounds retested in dose-response had high values
Chromo domain-containing protein 1 (Saccharomyces cerevisiae (strain ATCC 204508 / S288c) (Baker's yeast)), sequence (P32657 whole entry, the tested form may be a part): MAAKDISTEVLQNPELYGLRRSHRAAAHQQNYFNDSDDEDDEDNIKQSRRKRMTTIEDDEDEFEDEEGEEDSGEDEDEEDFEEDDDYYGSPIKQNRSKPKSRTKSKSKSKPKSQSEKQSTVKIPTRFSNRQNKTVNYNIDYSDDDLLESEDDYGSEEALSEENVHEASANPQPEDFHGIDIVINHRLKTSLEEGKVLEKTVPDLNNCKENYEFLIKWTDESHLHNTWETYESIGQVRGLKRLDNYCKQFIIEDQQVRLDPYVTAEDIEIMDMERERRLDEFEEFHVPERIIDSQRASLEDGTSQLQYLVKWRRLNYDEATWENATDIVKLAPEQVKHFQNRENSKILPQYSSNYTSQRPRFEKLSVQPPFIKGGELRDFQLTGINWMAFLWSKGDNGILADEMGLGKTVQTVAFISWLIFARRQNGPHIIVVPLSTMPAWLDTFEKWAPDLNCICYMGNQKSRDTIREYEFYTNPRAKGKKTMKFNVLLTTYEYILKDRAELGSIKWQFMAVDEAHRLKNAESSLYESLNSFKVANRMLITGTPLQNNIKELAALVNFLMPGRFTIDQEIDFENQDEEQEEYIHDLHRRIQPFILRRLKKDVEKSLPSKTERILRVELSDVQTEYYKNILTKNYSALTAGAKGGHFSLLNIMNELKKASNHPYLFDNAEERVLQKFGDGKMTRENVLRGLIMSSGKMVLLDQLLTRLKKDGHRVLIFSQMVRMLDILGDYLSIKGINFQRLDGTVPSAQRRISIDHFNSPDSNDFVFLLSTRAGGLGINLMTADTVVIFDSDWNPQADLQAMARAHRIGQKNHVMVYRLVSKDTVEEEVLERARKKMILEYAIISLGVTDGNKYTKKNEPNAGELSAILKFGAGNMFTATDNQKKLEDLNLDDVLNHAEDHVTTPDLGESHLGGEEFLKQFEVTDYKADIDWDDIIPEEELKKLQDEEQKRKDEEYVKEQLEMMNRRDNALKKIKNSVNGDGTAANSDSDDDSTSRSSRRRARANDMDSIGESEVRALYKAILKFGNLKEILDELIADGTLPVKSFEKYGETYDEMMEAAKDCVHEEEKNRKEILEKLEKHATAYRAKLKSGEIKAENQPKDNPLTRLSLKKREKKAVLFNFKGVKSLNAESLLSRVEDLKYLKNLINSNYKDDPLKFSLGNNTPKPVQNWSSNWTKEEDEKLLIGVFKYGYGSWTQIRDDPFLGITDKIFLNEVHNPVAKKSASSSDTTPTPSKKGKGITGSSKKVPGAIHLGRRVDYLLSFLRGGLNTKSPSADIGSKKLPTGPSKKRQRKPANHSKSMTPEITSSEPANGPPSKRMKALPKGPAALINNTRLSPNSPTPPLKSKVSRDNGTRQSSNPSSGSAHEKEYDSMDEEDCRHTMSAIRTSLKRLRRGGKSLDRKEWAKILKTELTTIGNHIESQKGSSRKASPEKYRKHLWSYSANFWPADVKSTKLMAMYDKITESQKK

Protein translocase subunit SecA (Escherichia coli (strain K12)), sequence (P10408 whole entry): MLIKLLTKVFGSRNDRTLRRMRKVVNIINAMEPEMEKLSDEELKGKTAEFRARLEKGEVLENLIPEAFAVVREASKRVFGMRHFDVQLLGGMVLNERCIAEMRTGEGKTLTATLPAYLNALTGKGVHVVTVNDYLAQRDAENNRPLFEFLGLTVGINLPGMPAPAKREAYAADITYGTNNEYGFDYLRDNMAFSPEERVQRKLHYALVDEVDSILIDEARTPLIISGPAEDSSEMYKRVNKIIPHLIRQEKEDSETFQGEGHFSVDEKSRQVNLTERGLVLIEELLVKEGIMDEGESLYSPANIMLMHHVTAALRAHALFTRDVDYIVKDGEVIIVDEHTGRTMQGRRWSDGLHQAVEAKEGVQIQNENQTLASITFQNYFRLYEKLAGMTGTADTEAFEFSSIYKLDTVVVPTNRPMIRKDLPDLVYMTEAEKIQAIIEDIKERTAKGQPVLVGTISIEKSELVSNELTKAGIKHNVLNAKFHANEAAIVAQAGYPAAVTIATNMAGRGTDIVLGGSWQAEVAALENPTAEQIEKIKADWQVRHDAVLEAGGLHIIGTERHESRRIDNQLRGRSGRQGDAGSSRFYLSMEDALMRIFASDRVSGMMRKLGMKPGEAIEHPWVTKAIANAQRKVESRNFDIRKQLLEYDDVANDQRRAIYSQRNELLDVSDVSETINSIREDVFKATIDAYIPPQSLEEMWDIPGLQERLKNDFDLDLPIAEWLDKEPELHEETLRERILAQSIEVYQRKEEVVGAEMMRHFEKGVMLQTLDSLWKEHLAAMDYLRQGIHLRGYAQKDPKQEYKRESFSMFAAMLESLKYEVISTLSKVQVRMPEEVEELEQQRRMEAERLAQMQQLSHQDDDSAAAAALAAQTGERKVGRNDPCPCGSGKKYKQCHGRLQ
Sialic acid-binding Ig-like lectin 9 (Homo sapiens), sequence (Q9Y336 whole entry): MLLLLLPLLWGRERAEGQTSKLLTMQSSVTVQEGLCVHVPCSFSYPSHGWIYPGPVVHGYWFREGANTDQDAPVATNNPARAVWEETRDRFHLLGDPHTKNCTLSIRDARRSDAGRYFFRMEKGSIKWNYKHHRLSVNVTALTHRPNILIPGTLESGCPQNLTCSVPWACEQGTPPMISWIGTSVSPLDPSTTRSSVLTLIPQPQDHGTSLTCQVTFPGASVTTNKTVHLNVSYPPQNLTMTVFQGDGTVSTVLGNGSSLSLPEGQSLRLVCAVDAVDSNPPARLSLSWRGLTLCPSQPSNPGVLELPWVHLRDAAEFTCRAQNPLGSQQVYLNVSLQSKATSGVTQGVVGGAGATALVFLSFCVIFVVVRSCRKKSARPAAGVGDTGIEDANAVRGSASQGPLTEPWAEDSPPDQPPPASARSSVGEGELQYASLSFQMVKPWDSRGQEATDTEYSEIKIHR

Compound	Percent Effect [1]	Percent Effect [2]	Percent Effect [3]	Percent Effect [4]	Percent Effect (Trypanosoma cruzi)	Percent Effect [5]	Percent Effect [6]	Percent Effect (Homo sapiens)	Percent Effect [7]	Percent Effect [8]	Percent Effect [9]
CC1c2ncc(COc3cccnc3)n2CCN1C(=O)C1=CCCC1 (stereo unspecified)	-4.3%	12%	-0.286%	5.22%	-2.75%	-1.58%	9.43%	16.6%	7.41%	10.3%	-7.55%
c1ccc2oc(NC3CCCN(Cc4noc(C5CC5)n4)C3)nc2c1 (stereo unspecified)	-1.73%	-5.41%	-1.19%	-0.829%	4.63%	3.81%	7.93%	-1.13%	2.65%	4.88%	5.42%
O=c1ccc(-c2cccs2)nn1CN1CCCCCC1	-4.24%	-4%	-3.16%	2.9%	3.54%	-3.35%	7.21%	-1.68%	7.41%	10.3%	-5.05%
O=c1c2sccc2nc2n1CCN(Cc1cccs1)CC2	-2.34%	12.2%	10.7%	1.3%	-0.395%	-1.16%	10.9%	12.6%	0%	11.7%	-12%
CN(Cc1cnn(C)c1)C(=O)NC1CCN(c2ncccn2)CC1	-7.21%	13%	1.2%	-4.13%	-10.7%	-0.356%	6.25%	25.2%	1.94%	2.44%	-8.45%
O=C(c1ccn(-c2cccc(Cl)c2)n1)N1CCN(C2CC2)CC1	-11.5%	10.4%	-3.12%	2.64%	-4.49%	-1.78%	27.5%	29.6%	-0.971%	-4.88%	-3.18%
CCc1nnc(Nc2cccc(C3CCN(CCO)CC3)n2)s1	-7.83%	12.2%	0.559%	1.33%	1.58%	-2.55%	14%	24%	2.15%	11.7%	-26.9%
COc1ccc(C)cc1CNCc1ccc(-n2nc(C)cc2C)nc1	0.678%	10.5%	3.46%	0.511%	-2.82%	1.15%	12.2%	22.1%	3.43%	17.1%	-9.32%
c1nc2c(c(C3CC3)n1)CCN(Cc1ccc3c(c1)OCO3)CC2	-2.79%	-5.48%	3.53%	13.7%	4.37%	-0.399%	7.45%	8.17%	6.25%	1.24%	-2.36%
Cc1ccc(-n2nnc(CC(=O)N3CCSCC3)c2C)cc1	-3.7%	20.8%	-1.3%	11.8%	3.83%	-5.52%	11.2%	-2.27%	5.38%	21%	-9.71%
CC(C)(O)CN1CCN(C(=O)c2sccc2C2CC2)CC1	-3.28%	6.33%	9.46%	2.31%	-2.56%	4.09%	4.97%	1.7%	3.12%	2.53%	-6.63%
Cn1cc(CN2C[C@@H]3COC[C@@H](C(=O)N4CCCCO4)[C@@H]3C2)cn1	-2.29%	2.67%	9.23%	1.72%	0.787%	3.03%	8.19%	3.52%	7.45%	8.97%	1.85%
CCS(=O)(=O)N1CCC2(CC(=O)N(c3cccc(C)c3)C2)C1 (stereo unspecified)	-2.42%	8%	-0.745%	0.841%	1.54%	-48.9%	8.21%	-25.8%	8.33%	27.5%	-6.79%
Nc1nc(C2CCN(C(=O)c3cscn3)CC2)cs1	-2.59%	10.7%	8.2%	-2.11%	-3.15%	-3.03%	3.96%	18.2%	3.19%	11.5%	-5.08%
Cc1cc(-c2cnc(N3CCN(C)CC3)nc2-c2ccc(C)s2)on1	-2.21%	-1.35%	10.6%	0.731%	-4.15%	2.09%	2.81%	-1.59%	1.07%	6.49%	-16.5%
CCN(Cc1nc2c(cnn2C)c(=O)[nH]1)c1cccc(F)c1	-1.38%	11.4%	6.32%	2.17%	-2.36%	-6.24%	15.3%	9.49%	1.04%	15.2%	-15.7%
